Laboratory results as given in publication PMC5540273 (PLoS ONE, 2017).

What follows are compounds tested on CSNK1A1L. Conditions: concentration: 1 μM, replicates: in singlicate; n = 1.
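Note: KINOMEscan kinase panel screen.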

| Structure (SMILES) | %Inh [%] |
| --- | --- |
| CN(C)S(=O)(=O)c1cc(-c2ccc3nccc(-c4cccc(S(N)(=O)=O)c4)c3c2)cnc1N [GSK1669921] | 14 |
| CCS(=O)(=O)c1ccc(OC)c(Nc2nccc(-c3c(-c4cccc(NC(=O)c5c(F)cccc5F)c4)nn4ncccc34)n2)c1 [GSK326180] | 0 |
| COc1cc(Nc2nccc(N3CCC(NC(=O)c4cc5ccccc5s4)C3)n2)cc(OC)c1OC (centres unmarked) [GSK1379760] | 0 |
| Cc1ccc(F)c(C(=O)Nc2cccc(-c3nn4ccccc4c3-c3ccnc(Nc4cccc(F)c4)n3)c2)c1F [GSK361061] | 21 |
| Clc1ccc(-c2nn3ncccc3c2-c2ccnc(Nc3ccc4c(c3)OCCO4)n2)cc1 [GW829116] | 17 |
| CCCCc1nn2ncccc2c1-c1ccnc(Nc2ccc(N3CCN(C)CC3)cc2)n1 [GW684941] | 46 |
| CCn1c(-c2nonc2N)nc2c(C#CC(C)(C)O)ncc(OCCCCN)c21.O=C(O)C(F)(F)F.O=C(O)C(F)(F)F [GSK507274] | 18 |
| O=C(NC1CCN(c2ccnc(Nc3ccc(F)cc3)n2)C1)c1cc2ccccc2s1 (centres unmarked) [GSK1379716] | 11 |
| COc1cc2c(cc1OCCN1CCNCC1)ncc1c3ccc(C#N)cc3[nH]c21 | 0 |
| COc1cc(Nc2nccc(N3CCC(NC(=O)Nc4cccc(C(C)=O)c4)C3)n2)cc(OC)c1OC (centres unmarked) [GSK1379753] | 0 |
| O=C(Nc1cccc(-c2nn3ccccc3c2-c2ccnc(Nc3cccc(C(F)(F)F)c3)n2)c1)c1c(F)cccc1F [GSK292658] | 5 |
